The source of these data is PubChem BioAssay (Tox21).

Results filed as inconclusive are left out. A call without a number means that no potency is given here. The source made the active and inactive calls. Calls follow the shape of the dose curve; as a rule, active = well fitted cell-killing curve with a large enough effect in the repeat runs; inconclusive = weak or mixed curves, or effect the other way; inactive = flat fitted curve, though single readings scatter.

This assay can be described thus: cAMP Responsive Elements (CRE) small molecule antagonists, cell-based qHTS assay: qHTS cell viability counter screen (AID 2060913). Also: nearly all actives have a fitted effect of over 40% in size. The note with it: CRE-bla HEK293T viability, CellTiter-Glo luminescence, 5 h; series mostly up to 92.4 µM. The method, boiled down:
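Viability of NKH477-stimulated (0.25 uM final) CRE-bla HEK293T cells is measured by CellTiter-Glo luminescence following 3 hrs compound exposure at 37 C.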
As for `C=CC(=O)OCCCCCCOC(=O)C=C`, the Potency entry is “inactive”. The same measure, in the same setting: then `N#CSc1ccc(N)c([N+](=O)[O-])c1`, with “inactive”.

For the molecule `CC(O)(P(=O)(O)O)P(=O)(O)O`, the Potency result is “inactive”. Take `O=C(Nc1ccc(Cl)c(Cl)c1)C1CC1`: the Potency entry is “inactive”. For `Nc1ccc(C(=O)Oc2ccccc2)c(O)c1`, the Potency entry is “inactive”. Same read-out and setting: the same measure for `COc1cc2c(c(OC)c1OC)-c1ccc(OC)c(=O)cc1[C@@H](NC(C)=O)CC2`: “inactive”; for `CCCOc1ccc(C(=O)OCCN(CC)CC)cc1N`: “inactive”. In the case of `O=C(O)Cc1cccc(-c2cc(CCCCCCc3ccc(O[C@H]4O[C@H](CO)[C@@H](O)[C@H](O)[C@@H]4O)c(-c4cccc(CC(=O)O)c4)c3)ccc2O[C@H]2O[C@H](CO)[C@@H](O)[C@H](O)[C@@H]2O)c1`, the viability change, negative = cytotoxic was 1.99% [at 0.349 µM] (inactive).

With `CC(=O)O[Si](C)(OC(C)=O)OC(C)=O`, the Potency entry is “inactive”. For the molecule `CC/C(=C\C(=N/O)C(N)=O)C(C)[N+](=O)[O-]` (centres undefined), the Potency entry is “inactive”.

For the molecule `NS(=O)(=O)O`, the Potency entry was “inactive”.

In the case of `CCc1ccc(C(=O)C(C)CN2CCCCC2)cc1` (centres undefined), the Potency entry is “inactive”.

As to `OCc1c[nH]c2ccccc12`, the Potency result is “inactive”. On to `Clc1cccnc1`, for which the Potency entry was “inactive”.

For `COc1cc2nc(N3CCN(C(=O)c4ccco4)CC3)nc(N)c2cc1OC`, the viability change, negative = cytotoxic was 3.29% [at 18.9 µM] (inactive). For `CC1=NS(=O)(=O)c2cc(Cl)ccc2N1`, the Potency entry is “inactive”. Take `c1ccc([C@H]2CN3CCSC3=N2)cc1`: the Potency entry was “inactive”. For the molecule `CCc1cccc(CC)c1`, the Potency result is “inactive”.

With `NCC(=O)O`, the viability change, negative = cytotoxic was -2.51% [at 18.9 µM] (inactive). Take `CC(C)c1nc(CN(C)C(=O)N[C@H](C(=O)N[C@@H](Cc2ccccc2)C[C@H](O)[C@H](Cc2ccccc2)NC(=O)OCc2cncs2)C(C)C)cs1`: the Potency result is “inactive”. Take `COc1ccc(Nc2ccc(OC)cc2)cc1`: the Potency entry was “inactive”. As for `COc1cc(NC(C)CCCN)c2ncccc2c1` (centres undefined), the Potency entry was “inactive”. The same measure, in the same setting: the same measure for `Cc1[nH]cnc1-c1ccc(Cl)cc1`: “inactive”. Regarding `COc1ccc(-c2nc3ccc(C4=NNC(=O)CC4C)cc3[nH]2)cc1` (centres undefined), the Potency entry is “inactive”.

Regarding `Cl/C(=C\n1cncn1)c1ccc(Cl)cc1Cl`, the Potency entry is “inactive”.

In the case of `CCC(C)CCCC(C)(C)O` (centres undefined), the Potency entry was “inactive”. As to `CC(C)CCCC(C)(C)O`, the Potency entry is “inactive”. Still for that read-out and setting: the same measure for `C[N+](C)(C)CCOC(N)=O`: “inactive”; for `CCCC(=O)OCc1ccccc1`: “inactive”. With `CC[C@H]1OC(=O)[C@H](C)[C@@H](O[C@H]2C[C@@](C)(OC)[C@@H](O)[C@H](C)O2)[C@H](C)[C@@H](O[C@@H]2O[C@H](C)C[C@H](N(C)C)[C@H]2O)[C@](C)(O)C[C@@H](C)C(=O)[C@H](C)[C@@H](O)[C@]1(C)O`, the Potency result is “inactive”. Consider `C=COCCOCCOC=C`, for which the Potency result is “inactive”. For `O=c1[nH]sc2cc(Cl)ccc12`, the Potency result was “inactive”. Still for that read-out and setting: then `O=C(c1ccco1)N1CCNCC1`, with “inactive”. With `COc1cc(Cl)ccc1Oc1ccc(Cl)cc1Cl`, the Potency entry was “inactive”. As for `CC1=CCC(=O)O1`, the Potency result is “inactive”.

For the molecule `CC(C)C[C@H](NC(=O)[C@H](CCc1ccccc1)NC(=O)CN1CCOCC1)C(=O)N[C@@H](Cc1ccccc1)C(=O)N[C@@H](CC(C)C)C(=O)[C@@]1(C)CO1`, the Potency result was “inactive”. As for `Cc1nc(-c2ccccn2)ncc1C(=O)Nn1cc(C)c2cc(F)ccc21`, the Potency result was “inactive”. Same read-out and setting: then `CN1CCOC(c2ccccc2)c2ccccc2C1` (centres undefined), with “inactive”. `Clc1nc2ccccc2s1`: the Potency result is “inactive”.
